In PubChem BioAssay (NCI) one finds growth inhibition data, which are given here for 40 compounds.

SMILES strings stand for the structures. About 79,000 compounds went through this panel and 15% of them were active in at least one assay; those are over-represented in the sample as a whole. Values without a mark were called inactive. Active and inactive are the calls of the source. Cut-off read from the data, not from the text of the source: active = growth inhibition above about 70%; inactive = the rest.

The nature of the first assay: NCI Yeast Anticancer Drug Screen. Data for the sgs1 mgt1 strain (AID 161).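 Note: 0% = growth of cultures given vehicle only.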 The conditions noted are these: S. cerevisiae sgs1 mgt1 strain, at 50.0 µM, stronger effect = higher value. The method, boiled down: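 Percent growth inhibition was derived by comparing compound-exposed mutant yeast with vehicle-exposed cultures. The strain carries alterations in DNA damage repair.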
Consider `CCN(CC)CCCOC(c1ccccc1)c1ccc(Cl)cc1` (stereo not given), for which the growth inhibition was 46.5%.

With `O=C(/C(=C\C(=O)c1cccs1)c1ccsc1)c1ccc(Br)cc1`, the growth inhibition was 11.2%.

`CCCCCCOCC(=O)OC`: the growth inhibition is -1.55%.

Consider `CC(=O)NC1=C(Sc2ccc(Cl)cc2)C(=O)c2ccccc2C1=O`, for which the growth inhibition is 18.3%.

With `CC(=O)OCC1OC(Sc2ccc([N+](=O)[O-])cc2)C(OC(C)=O)C(OC(C)=O)C1OC(C)=O` (stereo not given), the growth inhibition is -12.1%.

Consider `c1ccc(C23CCCCC2O3)cc1` (stereo not given), for which the growth inhibition was 6.55%.

On to `CCN(CC)C(=S)Nc1ccc(-c2cc3ccc(O)cc3oc2=O)cc1`, for which the growth inhibition is -5.45%.

`Nc1cccc(C(=O)Nc2ccc3c(O)cc(S(=O)(=O)O)cc3c2)c1`: the growth inhibition was 11.9%.

Regarding `O=C(CCCC(=O)Nc1cccc([N+](=O)[O-])c1)CC(=O)c1ccc([N+](=O)[O-])cc1`, the growth inhibition was -8.2%.

As to `CSc1cc(Cl)c(C)cc1S(=O)(=O)n1cc[nH]c1=O`, the growth inhibition was 3.35%.

Consider `O=C1CN(CCN2CCCCC2)CC(=O)N2Cc3ccccc3CN12`, for which the growth inhibition was 12.1%.

On to `COC(=O)NC1(NC(=O)OC)NC(=O)c2cc(OC)c(OC)c(OC)c2N1`, for which the growth inhibition was 10.8%.

With `Cc1cccc(C(=O)NC(C)C)c1`, the growth inhibition is -5.9%.

Regarding `Cc1ccc(S(=O)(=O)OC2CCCCCC2c2ccccc2)cc1` (stereo not given), the growth inhibition is 0.05%.

With `c1ccc2c(c1)CCCC(N1CCOCC1)C2` (stereo not given), the growth inhibition is 16.9%.

`CCOC(=O)CSC(=O)NCCCl`: the growth inhibition was -2.8%.

In the case of `COc1ccc(C(=O)/C(Br)=C\C(=O)O)cc1`, the growth inhibition is 5.4%.

Take `CCc1nc(N)nc(N)c1-c1ccc(Cl)c([N+](=O)[O-])c1`: the growth inhibition is -8.35%.

As to `COc1ccc(C2CC(c3cc(C)ccc3O)=NC(N)=N2)cc1` (stereo not given), the growth inhibition is 15.8%.

As to `CCOC(=O)Cc1csc2[n+]1C(=O)/C(=C/c1cccc(OC)c1O)S2`, the growth inhibition was 53.4%.

For the compound `COc1ccc(CCN2C(=O)C(=O)N(c3ccc([N+](=O)[O-])cc3)C2=O)cc1OC`, the growth inhibition was -13.3%.

Turning to `CC1(c2cccc[n+]2Cc2ccccc2S(=O)(=O)[O-])OCCO1`, the growth inhibition was -8.95%.

Consider `O=c1[nH]nc(SCc2ccccc2)c(=O)n1C(c1ccccc1)c1ccccc1`, for which the growth inhibition is 18.6%.

In the case of `COc1cc(C(=O)O)ccc1OC(C)=O`, the growth inhibition was -2.15%.

On to `O=C1C=C(c2ccccc2)C(O)(c2ccccc2)/C1=C/C=C/c1ccccc1` (stereo not given), for which the growth inhibition is 6.5%.

For `Cc1onc(-c2c(F)cccc2Cl)c1C(=O)Nc1cc2cc([N+](=O)[O-])ccc2oc1=O`, the growth inhibition was 2.3%.

Consider `C=CCSc1nc2ccc(NCn3c(=S)sc4ccccc43)cc2s1`, for which the growth inhibition is 85.7% (active).

`Nc1nc(Cl)nc(Nc2ccc(-c3cc4ccc(-c5ncc[nH]5)cc4[nH]3)cc2)n1`: the growth inhibition is 45.4%.

Take `CC(Br)C1=CC(c2ccccc2)(c2ccccc2)c2ccccc21` (stereo not given): the growth inhibition was 97.9% (active).

For `COc1cccc(NC(=S)NC(=O)c2ccccc2)c1`, the growth inhibition was 96.2% (active).

`Cc1ccc(C(=O)N2CCCCC2)cc1N=NN(C)C`: the growth inhibition was -25.6%.

`COC(=O)CC1(C(=O)OC)OC(=O)c2ccccc2N1C` (stereo not given): the growth inhibition is 19.9%.

Turning to `COc1cc(O)c(Cc2ccccc2O)c(O)c1C(=O)CCc1ccccc1`, the growth inhibition is -13.5%.

In the case of `Cc1ccccc1-c1nc2c([nH]1)c(=O)n(C)c(=O)n2C`, the growth inhibition was -10.2%.

As for `ClC(c1ccccc1)c1cccc2ccccc12` (stereo not given), the growth inhibition is 7.7%.

For `O=S1(=O)OC(c2ccc(O)cc2)(c2ccc(O)cc2)c2ccccc21`, the growth inhibition is 3.1%.

For `CCCSS[C@H]1NC(=O)[C@H]1NC(=O)COc1ccccc1`, the growth inhibition was 1.4%.

Consider `Cc1cc(N(CCC#N)CCC#N)ccc1N=Nc1ccccc1[N+](=O)[O-]`, for which the growth inhibition is -13.3%.

As to `CC(C)(NC(=O)c1cc(Cl)c2ccccc2c1O)C(=O)O`, the growth inhibition was 27.7%.

For `CN1C(C(=O)Nc2ccccn2)=C(O)c2ccccc2S1(=O)=O`, the growth inhibition was 5.1%.

Another assay is described as follows: NCI Yeast Anticancer Drug Screen. Data for the cln2 rad14 strain (AID 165).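 Note: 0% = growth equal to vehicle treated cultures.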 The conditions noted are these: S. cerevisiae cln2 rad14 strain, at 50.0 µM, stronger effect = higher value. The method, boiled down: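 Yeast carrying cln2 and rad14 alterations (cell cycle control and DNA damage repair) were exposed to compounds. Growth inhibition was measured against vehicle-treated controls.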
For `CCN(CC)CCCOC(c1ccccc1)c1ccc(Cl)cc1` (stereo not given), the growth inhibition was 41.9%.

Regarding `O=C(/C(=C\C(=O)c1cccs1)c1ccsc1)c1ccc(Br)cc1`, the growth inhibition is -25.9%.

`CCCCCCOCC(=O)OC`: the growth inhibition was 8.35%.

As for `CC(=O)NC1=C(Sc2ccc(Cl)cc2)C(=O)c2ccccc2C1=O`, the growth inhibition was -56.4%.

On to `CC(=O)OCC1OC(Sc2ccc([N+](=O)[O-])cc2)C(OC(C)=O)C(OC(C)=O)C1OC(C)=O` (stereo not given), for which the growth inhibition is -1.35%.

Regarding `c1ccc(C23CCCCC2O3)cc1` (stereo not given), the growth inhibition was 5.95%.

Regarding `CCN(CC)C(=S)Nc1ccc(-c2cc3ccc(O)cc3oc2=O)cc1`, the growth inhibition was 32.9%.

`Nc1cccc(C(=O)Nc2ccc3c(O)cc(S(=O)(=O)O)cc3c2)c1`: the growth inhibition was -30.4%.

Regarding `O=C(CCCC(=O)Nc1cccc([N+](=O)[O-])c1)CC(=O)c1ccc([N+](=O)[O-])cc1`, the growth inhibition is -4.15%.

Consider `CSc1cc(Cl)c(C)cc1S(=O)(=O)n1cc[nH]c1=O`, for which the growth inhibition is -0.05%.

As for `O=C1CN(CCN2CCCCC2)CC(=O)N2Cc3ccccc3CN12`, the growth inhibition was -1.55%.

As to `COC(=O)NC1(NC(=O)OC)NC(=O)c2cc(OC)c(OC)c(OC)c2N1`, the growth inhibition was -10.8%.

Consider `Cc1cccc(C(=O)NC(C)C)c1`, for which the growth inhibition was 15.8%.

Take `Cc1ccc(S(=O)(=O)OC2CCCCCC2c2ccccc2)cc1` (stereo not given): the growth inhibition was -42.5%.

As for `c1ccc2c(c1)CCCC(N1CCOCC1)C2` (stereo not given), the growth inhibition is 11.1%.

With `CCOC(=O)CSC(=O)NCCCl`, the growth inhibition is 8.45%.

In the case of `COc1ccc(C(=O)/C(Br)=C\C(=O)O)cc1`, the growth inhibition is 28.6%.

For `CCc1nc(N)nc(N)c1-c1ccc(Cl)c([N+](=O)[O-])c1`, the growth inhibition is -7.1%.

With `COc1ccc(C2CC(c3cc(C)ccc3O)=NC(N)=N2)cc1` (stereo not given), the growth inhibition was 13.2%.

For `CCOC(=O)Cc1csc2[n+]1C(=O)/C(=C/c1cccc(OC)c1O)S2`, the growth inhibition was -10.2%.

Turning to `COc1ccc(CCN2C(=O)C(=O)N(c3ccc([N+](=O)[O-])cc3)C2=O)cc1OC`, the growth inhibition was 8.6%.

For the compound `CC1(c2cccc[n+]2Cc2ccccc2S(=O)(=O)[O-])OCCO1`, the growth inhibition is 0.3%.

With `O=c1[nH]nc(SCc2ccccc2)c(=O)n1C(c1ccccc1)c1ccccc1`, the growth inhibition was 28.2%.

`COc1cc(C(=O)O)ccc1OC(C)=O`: the growth inhibition was 2.15%.

Regarding `O=C1C=C(c2ccccc2)C(O)(c2ccccc2)/C1=C/C=C/c1ccccc1` (stereo not given), the growth inhibition is -12.2%.

For the compound `Cc1onc(-c2c(F)cccc2Cl)c1C(=O)Nc1cc2cc([N+](=O)[O-])ccc2oc1=O`, the growth inhibition was 8.15%.

On to `C=CCSc1nc2ccc(NCn3c(=S)sc4ccccc43)cc2s1`, for which the growth inhibition was 47.1%.

Turning to `Nc1nc(Cl)nc(Nc2ccc(-c3cc4ccc(-c5ncc[nH]5)cc4[nH]3)cc2)n1`, the growth inhibition was 31.7%.

As to `CC(Br)C1=CC(c2ccccc2)(c2ccccc2)c2ccccc21` (stereo not given), the growth inhibition was 96.8% (active).

Turning to `COc1cccc(NC(=S)NC(=O)c2ccccc2)c1`, the growth inhibition is 37%.

Consider `Cc1ccc(C(=O)N2CCCCC2)cc1N=NN(C)C`, for which the growth inhibition is 14.3%.

Turning to `COC(=O)CC1(C(=O)OC)OC(=O)c2ccccc2N1C` (stereo not given), the growth inhibition was -24.6%.

As for `COc1cc(O)c(Cc2ccccc2O)c(O)c1C(=O)CCc1ccccc1`, the growth inhibition was -5.65%.

In the case of `Cc1ccccc1-c1nc2c([nH]1)c(=O)n(C)c(=O)n2C`, the growth inhibition was -32.3%.

For the compound `ClC(c1ccccc1)c1cccc2ccccc12` (stereo not given), the growth inhibition is 21.5%.

In the case of `O=S1(=O)OC(c2ccc(O)cc2)(c2ccc(O)cc2)c2ccccc21`, the growth inhibition was 9%.

Regarding `CCCSS[C@H]1NC(=O)[C@H]1NC(=O)COc1ccccc1`, the growth inhibition was 3.05%.

For `Cc1cc(N(CCC#N)CCC#N)ccc1N=Nc1ccccc1[N+](=O)[O-]`, the growth inhibition was 12.8%.

Consider `CC(C)(NC(=O)c1cc(Cl)c2ccccc2c1O)C(=O)O`, for which the growth inhibition was 22.9%.

With `CN1C(C(=O)Nc2ccccn2)=C(O)c2ccccc2S1(=O)=O`, the growth inhibition was 0.9%.
